Dicer inh – inhibitors of Dicer pre-microRNA processing, primary screen, biochemical, cat-ELCCA, chemiluminescence; hit rate 6% among 47,000; cat-ELCCA pre-miR-21 Dicer processing; active compounds read high; z-score at 25 µM; Endoribonuclease Dicer (Homo sapiens), Q9UPY3; in the data active = z-score above about 3, passing the limit was not always enough;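 also: plate controls were vehicle for no effect and no enzyme for full effect; higher signal means more uncleaved substrate so more Dicer inhibition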
* marks the source's active call; other numbers are inactive results. Only a selection was taken, and hits are over-represented in it overall.

What do the screens show for `COc1ccc(C(Nc2cc(C)ccn2)c2ccc3cccnc3c2O)cc1OC` (configuration not stated)?
Dicer inh: 11*

Results for CCOC(=O)/C(N=Nc1ccccc1Cl)=C(/O)CSc1nnc(C(F)(F)F)n1C ?
Dicer inh: 1.5

Results for Clc1ccc(-c2nc(N3CCCCC3)c(Cl)c(N3CCCCC3)n2)cc1 ?
Dicer inh: -0.63

Results for O=C(Nc1nnc(SCCN2C(=O)c3ccccc3S2(=O)=O)s1)c1ccccc1 ?
Dicer inh: 3.5*

Results for O=C(O)[C@H]1CCCC[C@H]1C(=O)NCCC1=CCCCC1 ?
Dicer inh: -0.86

Results for CCCCSc1nnc2c(n1)OC(C)=Nc1ccccc1-2 ?
Dicer inh: 3.2*

Results for CCN(CC)C(=S)Oc1c(C)c(C)nc(=S)n1CCCOC ?
Dicer inh: 9.4*

How did Cc1csc(SCCCCCCC(=O)O)n1 do in these assays?
Dicer inh: -0.37

How did O=C(O)CS/C(=N\S(=O)(=O)c1ccccc1)Nc1cccc(Cl)c1 do in these assays?
Dicer inh: 0.3

How did O=C(O)CC1(CC(=O)NCC2COc3ccccc3O2)CCCCC1 (configuration not stated) do in these assays?
Dicer inh: -0.26

Results for Cc1nc(N2CCN(c3ccccn3)CC2)nc2c1C(=O)CC(/C=C/c1ccccc1)C2 (configuration not stated) ?
Dicer inh: -1.2

What do the screens show for `CC(NS(=O)(=O)c1cccc(C(F)(F)F)c1)C(C)(C)C` (configuration not stated)?
Dicer inh: 0.23

Results for C=CCN(C#N)c1nc(NC(C)C)nc(NC(C)C)n1 ?
Dicer inh: 6.5*

What do the screens show for `Cc1nc(N=Nc2ccc(C(=O)O)cc2)c(COP(=O)(O)O)c(C=O)c1O`?
Dicer inh: -1.7

Results for COC(=O)c1ccc(OCC(O)Cn2c(C)[n+](C)c3ccccc32)cc1 (configuration not stated) ?
Dicer inh: 0.87

Results for CCOc1ccc(C2C(C(=O)OC3CCCC3)=C(C)NC3=C2C(=O)CCC3)cc1 (configuration not stated) ?
Dicer inh: -0.92

What do the screens show for `Cc1ccc(O)c(C(=O)NNC(=S)Nc2ccc(Cl)cc2)c1`?
Dicer inh: 5.4*

What do the screens show for `CCOC(=O)c1c(NC(=O)CC)sc2c1CCC(Sc1ccccc1)C2=O` (configuration not stated)?
Dicer inh: 6.1

How did O=C1c2ccccc2C(=O)N1c1ccc([N+](=O)[O-])cc1 do in these assays?
Dicer inh: -1.1

Results for CCN(CC)C(=O)C1Sc2nnc(-c3ccccc3)n2NC1c1ccc(C)cc1 (configuration not stated) ?
Dicer inh: 1.2

How did O=C(NNS(=O)(=O)c1cccc(C(F)(F)F)c1)c1cc2ncc(C(F)(F)F)cc2s1 do in these assays?
Dicer inh: -0.52

Results for CCc1c(C)[nH]c2ccc([N+](=O)[O-])cc12 ?
Dicer inh: 1.2

How did O=c1nc(/C=C/c2ccc(-c3cccc(F)c3)o2)cc(C(F)(F)F)[nH]1 do in these assays?
Dicer inh: 3.1*

Results for O=C(c1cc(Cl)cc(Cl)c1)c1cc(Cl)cc(Cl)c1 ?
Dicer inh: -0.11

How did FC(F)(F)c1cccc(NC(=S)Nc2cccc(C(F)(F)F)c2)c1 do in these assays?
Dicer inh: 0.22

How did CCOC(=O)c1c(NS(=O)(=O)c2ccc(OC)c(OC)c2)sc2c1CCC2 do in these assays?
Dicer inh: -1.3

What do the screens show for `COc1ccc(NC(=O)CSc2nc(-c3cccs3)cc(C(F)(F)F)n2)cc1`?
Dicer inh: -1.8

How did O=C(O)CSc1nc2c(c(C(F)(F)F)n1)CCc1ccccc1-2 do in these assays?
Dicer inh: 1.8

Results for O=C(CC1SC(=Nc2ccc(C3CCCCC3)cc2)NC1=O)Nc1ccc(OC(F)(F)F)cc1 (configuration not stated) ?
Dicer inh: -2.3

How did CC(c1ccccc1)n1c(OC(=O)N(C)C)nnc1SCC(=O)c1ccc2c(c1)OCCO2 (configuration not stated) do in these assays?
Dicer inh: 3.6*

What do the screens show for `COC(=O)c1sccc1N/N=C/c1ccc(C#N)cc1`?
Dicer inh: -0.93

How did Cc1ccc(N2C(=O)c3ccccc3C2C(=O)c2cc(C)ccc2O)cc1 (configuration not stated) do in these assays?
Dicer inh: 11*

Results for NC1=C(c2ccccc2)C(=O)c2ccccc21 ?
Dicer inh: 0.29

What do the screens show for `COc1ccccc1-c1nc(-c2ccc(-c3ccccc3)nc2OC)no1`?
Dicer inh: 0.65

Results for CC12CN3CC(C)(CN(C1)C3c1ccc(O)cc1O)C2=O (configuration not stated) ?
Dicer inh: -2.8

How did CSc1nnc2c(n1)OC(c1c(F)cccc1Cl)N(C(C)=O)c1ccccc1-2 (configuration not stated) do in these assays?
Dicer inh: 1

Results for O=C(NNc1nc(-c2cccs2)ns1)c1ccc(Cl)cc1 ?
Dicer inh: 1.4

What do the screens show for `O=c1[nH]c2ccc(NCc3ccc4c(c3)OCO4)cc2[nH]1`?
Dicer inh: -0.48

What do the screens show for `CCOC(=O)NC(Nc1cccc(F)c1)(C(=O)OCC)C(F)(F)F` (configuration not stated)?
Dicer inh: -0.3

Results for COCCOC(=O)C1=C(C)NC2=C(C(=O)CC(C)(C)C2)C1c1ccc(OC)cc1OC (configuration not stated) ?
Dicer inh: -0.24

Results for CSc1nnc2c(n1)OC(C)Nc1ccccc1-2 (configuration not stated) ?
Dicer inh: 5.8

How did CCc1ccc2oc(-c3ccco3)c(O)c(=O)c2c1 do in these assays?
Dicer inh: 0.1

Results for S=c1[nH]nc(Cc2ccccc2)n1-c1ccc(Cl)cc1 ?
Dicer inh: -0.95

How did COc1ccc(-c2nc(-c3ccc(Br)cc3)no2)cc1OC do in these assays?
Dicer inh: -0.38

What do the screens show for `O=C(CSc1nc2ccccc2[nH]1)Nc1ncccn1`?
Dicer inh: 0.74

Results for C=CCOc1ccc(C2c3c(oc4ccccc4c3=O)C(=O)N2c2nc(C)c(C)s2)cc1 (configuration not stated) ?
Dicer inh: 0.63

What do the screens show for `Cc1nc(-c2cccc(NS(=O)(=O)c3ccc4ccccc4c3)c2)cs1`?
Dicer inh: 4.5*

Results for COC(=O)c1nc2c(C)cccn2c1F ?
Dicer inh: 3.1*

What do the screens show for `CCc1[nH]nc2c1C(c1ccc(F)cc1)C(C#N)=C(N)O2` (configuration not stated)?
Dicer inh: -1.7

How did Cc1[nH]c2ccccc2c1SCC(=O)NN do in these assays?
Dicer inh: -0.4

What do the screens show for `COc1ccc(C2Nc3ccccc3NC3=C2C(=O)CC(c2ccccc2)C3)cc1OC` (configuration not stated)?
Dicer inh: 0.83

How did Oc1ccccc1C1=NN2C(C1)c1cc(Cl)ccc1OC2c1cccnc1 (configuration not stated) do in these assays?
Dicer inh: 4.8

What do the screens show for `COc1ccc(-c2nc(-c3cccnc3)no2)cc1`?
Dicer inh: 1.8

How did COc1cc(/C=N/Nc2nc3ccccc3s2)cc(OC)c1OC do in these assays?
Dicer inh: 3.5*

What do the screens show for `Nc1nnc(SCc2ccccc2Cl)s1`?
Dicer inh: 11*

What do the screens show for `NC(=O)c1c(NC(=O)Cn2nc(C(F)(F)F)c3c2CCCC3)sc2c1CCCC2`?
Dicer inh: -1.1

Results for O=C(Cn1ccc(C(F)(F)F)n1)c1ccc(Cl)cc1 ?
Dicer inh: 1.5

Results for Cc1cc(/C=C2\N=COC2=O)ccc1C(F)(F)F ?
Dicer inh: 4.1*

How did COc1ccc(-c2nnc3c4ccccc4c(C)nn23)cc1S(=O)(=O)NC(C)C do in these assays?
Dicer inh: 5*

How did CCCCSC1=C(C#N)C(=O)NC(c2ccc(N(C)C)cc2)S1 (configuration not stated) do in these assays?
Dicer inh: -0.38

From PubChem BioAssay
